Test results reported in PubChem BioAssay (Tox21).
Inconclusive results are not listed. The source holds several records for some structures; these can differ, active in one and inactive in another. Active and inactive are the calls of the source. The call rests on the fitted dose curve.

molecular target: Acetylcholinesterase (Homo sapiens) (UniProt P22303); assay: Acetylcholinesterase (AChE) small molecule antagonists: fluorescence cell-based qHTS assay (AID 1347398); details: SH-SY5Y cells; Potency: AChE activity; outcome: AChE activity; series mostly up to 115 µM; activity change, negative = inhibition: at the top concentration; further: nearly all actives have a fitted effect of over 50% in size; further: potency means the concentration at half of the fitted maximal effect
Summary of the method: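 Cellular AChE inhibition: SH-SY5Y cells treated with test chemical for 30 min at 37 C, then acetylthiocholine hydrolysis followed over 40 min at room temperature via thiocholine-reactive Thiolite Green fluorescence (490/520 nm).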
On the % scale 0 is the no-effect control and ±100 the full control effect.

Acetylcholinesterase (Homo sapiens), sequence (P22303 whole entry, looked up): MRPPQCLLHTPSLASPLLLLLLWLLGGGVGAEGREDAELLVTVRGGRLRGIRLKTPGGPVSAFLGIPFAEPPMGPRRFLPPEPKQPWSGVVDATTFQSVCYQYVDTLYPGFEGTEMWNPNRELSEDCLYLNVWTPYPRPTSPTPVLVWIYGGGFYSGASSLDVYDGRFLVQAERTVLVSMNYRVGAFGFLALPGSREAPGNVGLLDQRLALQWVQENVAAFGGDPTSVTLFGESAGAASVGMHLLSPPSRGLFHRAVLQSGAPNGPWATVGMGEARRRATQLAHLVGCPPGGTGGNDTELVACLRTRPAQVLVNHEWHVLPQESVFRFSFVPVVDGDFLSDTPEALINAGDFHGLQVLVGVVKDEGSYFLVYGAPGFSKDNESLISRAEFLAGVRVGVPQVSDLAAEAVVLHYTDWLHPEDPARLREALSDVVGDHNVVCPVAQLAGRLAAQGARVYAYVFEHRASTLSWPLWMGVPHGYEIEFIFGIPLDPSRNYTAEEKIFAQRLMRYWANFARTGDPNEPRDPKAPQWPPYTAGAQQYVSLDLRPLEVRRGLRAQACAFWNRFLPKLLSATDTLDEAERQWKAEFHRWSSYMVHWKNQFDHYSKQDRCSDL

Row | Compound | activity change, negative = inhibition | Potency
1 | CC(=O)OC(C(=O)c1ccccc1)c1ccccc1 (stereo not given) | -11.7% (inactive) | –
2 | CC(CCO)CCc1ccccc1 (stereo not given) | 5.8% (inactive) | –
3 | Cc1cccc2sc(N)nc12 | 4.89% (inactive) | –
4 | O=C[C@@H](O)[C@H](O)[C@H](O)CO | 1.03% (inactive) | –
5 | NC(=O)c1nc(-c2cccc(-c3cc(F)ccc3OCC(F)(F)C(F)(F)F)c2)n[nH]1 | -1.16% (inactive) | –
6 | CC1=CC(=C(c2ccc(N)cc2)c2ccc(N)cc2)C=CC1=N | -4.07% [at 10.5 µM] (inactive) | –
7 | CC(=O)OC(C)C | – | inactive
8 | COc1ccc(S(=O)(=O)Nc2nnc(CC(C)C)s2)cc1 | -8.81% [at 53.7 µM] (inactive) | –
9 | CC(C(=O)O)c1ccc(-c2ccccc2)c(F)c1 (stereo not given) | 4.83% (inactive) | –
10 | CCO[Si](OCC)(OCC)c1ccccc1 | 0.586% (inactive) | –
11 | Cc1ccc(N=Nc2c(O)c(C(=O)O)cc3ccccc23)c(S(=O)(=O)O)c1 | 3.04% [at 53.7 µM] (inactive) | –
12 | CN(C)CCCNCCCN(C)C | -6.45% (inactive) | –
13 | CCCCCCC=O | – | inactive
14 | O=C1CCc2ccccc2O1 | – | inactive
15 | Cc1cc2c(OCC(CNC(C)(C)C)OC(=O)c3ccccc3)cccc2[nH]1 (stereo not given) | -0.947% [at 53.7 µM] (inactive) | –
16 | CN1CCC[C@H]1c1cccnc1 | – | inactive
17 | CC1CCCCC1 | 2.45% (inactive) | –
18 | Nc1nnc(-c2cccc(Cl)c2Cl)c(N)n1 | -5.26% [at 53.7 µM] (inactive) | –
19 | Cc1cc(NS(=O)(=O)c2ccc(N)cc2)nc(C)n1 | 0.0805% [at 53.7 µM] (inactive) | –
20 | NS(=O)(=O)c1cc2c(cc1Cl)NCNS2(=O)=O | – | inactive

Row | Compound | activity change, negative = inhibition | Potency
21 | CC(=O)CC(=O)N(C)C | – | inactive
22 | CCCCCCOC(=O)CCCCCCCC(=O)OCCCCCC | -4.32% (inactive) | –
23 | [Cl][Nd]([Cl])[Cl] | 1.04% (inactive) | –
24 | CCCCCCCC(=O)[O-].CCCCCCCC(=O)[O-].[Zn+2] | -14% [at 53.7 µM] (inactive) | –
25 | CC(=O)OCC(COC(C)=O)OC(C)=O | – | 31.3 µM (active) and inactive
26 | CC(=O)OC[C@H]1O[C@@H](n2ncc(=O)[nH]c2=O)[C@H](OC(C)=O)[C@@H]1OC(C)=O | 4.82% [at 53.7 µM] (inactive) | –
27 | COc1ccc(C(C)=O)cc1 | 1.18% (inactive) | –
28 | O=C1c2ccccc2C(=O)C1c1nc2ccccc2c(Br)c1O | 0.315% (inactive) | –
29 | Nc1ccc(S(=O)(=O)c2ccc(N)cc2)cc1 | – | inactive
30 | CCC(C)c1cc(C(C)(C)C)c(O)c(C(C)(C)C)c1 (stereo not given) | -0.659% (inactive) | –
31 | COc1ccccc1O | – | inactive
32 | CC(=O)c1ccccc1[N+](=O)[O-] | -7.08% (inactive) | –
33 | O=C(O)c1cc(O)c2c(c1)C(=O)c1cccc(O)c1C2=O | 1.86% (inactive) | –
34 | COc1cc(OC)nc(O[C@H](C(=O)O)C(OC)(c2ccccc2)c2ccccc2)n1 | 10.3% [at 53.7 µM] (inactive) | –
35 | Cc1cc(NC(=O)C2=C(O)c3ccccc3S(=O)(=O)N2C)no1 | 1.52% [at 53.7 µM] (inactive) | –
36 | CCOCCn1c(C2CCN(CCc3ccc(C(C)(C)C(=O)O)cc3)CC2)nc2ccccc21 | -0.175% [at 53.7 µM] (inactive) | –
37 | CCCCCCCCOc1ccc(C(=O)O)cc1 | 1.62% (inactive) | –
38 | CO[Si](CCCOCC1CO1)(OC)OC (stereo not given) | – | inactive
39 | O=C1C=CC(=O)N1c1ccccc1 | – | 35.6 µM (active)
40 | CSc1ccc(Cl)cc1 | – | inactive

molecular target: Acetylcholinesterase (Homo sapiens) (UniProt P22303); assay: Acetylcholinesterase (AChE) small molecule antagonists: enzyme-based qHTS assay with human liver microsomes (AID 1347399); details: Potency: qHTS inhibition; outcome: qHTS inhibition; series mostly up to 115 µM; activity change, negative = inhibition: at the top concentration; further: nearly all actives have a fitted effect of over 60% in size
Summary of the method: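 Recombinant human AChE (50 mU/mL in the enzyme mix) and human liver microsomes (0.25 mg/mL final) were preincubated with compound and NADPH (0.25 mg/mL final) for 30 min at 37 C. Acetylthiocholine/DTNB was then added; thiocholine was read colorimetrically after 10 min at room temperature.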

Row | Compound | activity change, negative = inhibition | Potency
41 | CC(=O)OC(C(=O)c1ccccc1)c1ccccc1 (stereo not given) | 0.341% (inactive) | –
42 | CC(CCO)CCc1ccccc1 (stereo not given) | 0.0764% (inactive) | –
43 | Cc1cccc2sc(N)nc12 | 1.52% (inactive) | –
44 | O=C[C@@H](O)[C@H](O)[C@H](O)CO | 0.535% (inactive) | –
45 | NC(=O)c1nc(-c2cccc(-c3cc(F)ccc3OCC(F)(F)C(F)(F)F)c2)n[nH]1 | 0.118% (inactive) | –
46 | CC1=CC(=C(c2ccc(N)cc2)c2ccc(N)cc2)C=CC1=N | 0.485% [at 10.5 µM] (inactive) | –
47 | CC(=O)OC(C)C | – | inactive
48 | COc1ccc(S(=O)(=O)Nc2nnc(CC(C)C)s2)cc1 | 0.895% [at 53 µM] (inactive) | –
49 | CC(C(=O)O)c1ccc(-c2ccccc2)c(F)c1 (stereo not given) | 0.306% (inactive) | –
50 | CCO[Si](OCC)(OCC)c1ccccc1 | -0.251% (inactive) | –
51 | Cc1ccc(N=Nc2c(O)c(C(=O)O)cc3ccccc23)c(S(=O)(=O)O)c1 | 3.39% [at 53 µM] (inactive) | –
52 | CN(C)CCCNCCCN(C)C | -0.163% (inactive) | –
53 | CCCCCCC=O | – | inactive
54 | O=C1CCc2ccccc2O1 | – | inactive
55 | Cc1cc2c(OCC(CNC(C)(C)C)OC(=O)c3ccccc3)cccc2[nH]1 (stereo not given) | -0.735% [at 53 µM] (inactive) | –
56 | CN1CCC[C@H]1c1cccnc1 | – | inactive
57 | CC1CCCCC1 | 0% (inactive) | –
58 | Nc1nnc(-c2cccc(Cl)c2Cl)c(N)n1 | 0.865% [at 53 µM] (inactive) | –
59 | Cc1cc(NS(=O)(=O)c2ccc(N)cc2)nc(C)n1 | -0.168% [at 53 µM] (inactive) | –
60 | NS(=O)(=O)c1cc2c(cc1Cl)NCNS2(=O)=O | – | inactive

Row | Compound | activity change, negative = inhibition | Potency
61 | CC(=O)CC(=O)N(C)C | – | inactive
62 | CCCCCCOC(=O)CCCCCCCC(=O)OCCCCCC | -0.312% (inactive) | –
63 | [Cl][Nd]([Cl])[Cl] | 2.11% (inactive) | –
64 | CCCCCCCC(=O)[O-].CCCCCCCC(=O)[O-].[Zn+2] | -0.73% [at 53 µM] (inactive) | –
65 | CC(=O)OCC(COC(C)=O)OC(C)=O | – | inactive
66 | CC(=O)OC[C@H]1O[C@@H](n2ncc(=O)[nH]c2=O)[C@H](OC(C)=O)[C@@H]1OC(C)=O | -0.252% [at 53 µM] (inactive) | –
67 | COc1ccc(C(C)=O)cc1 | 0.549% (inactive) | –
68 | O=C1c2ccccc2C(=O)C1c1nc2ccccc2c(Br)c1O | 0.291% (inactive) | –
69 | Nc1ccc(S(=O)(=O)c2ccc(N)cc2)cc1 | – | inactive
70 | CCC(C)c1cc(C(C)(C)C)c(O)c(C(C)(C)C)c1 (stereo not given) | 0.171% (inactive) | –
71 | COc1ccccc1O | – | inactive
72 | CC(=O)c1ccccc1[N+](=O)[O-] | 0.171% (inactive) | –
73 | O=C(O)c1cc(O)c2c(c1)C(=O)c1cccc(O)c1C2=O | 12.6% (inactive) | –
74 | COc1cc(OC)nc(O[C@H](C(=O)O)C(OC)(c2ccccc2)c2ccccc2)n1 | 0.871% [at 53 µM] (inactive) | –
75 | Cc1cc(NC(=O)C2=C(O)c3ccccc3S(=O)(=O)N2C)no1 | 0.539% [at 53 µM] (inactive) | –
76 | CCOCCn1c(C2CCN(CCc3ccc(C(C)(C)C(=O)O)cc3)CC2)nc2ccccc21 | -0.249% [at 53 µM] (inactive) | –
77 | CCCCCCCCOc1ccc(C(=O)O)cc1 | -4.27% (inactive) | –
78 | CO[Si](CCCOCC1CO1)(OC)OC (stereo not given) | – | inactive
79 | O=C1C=CC(=O)N1c1ccccc1 | -17.7% (inactive) | –
80 | CSc1ccc(Cl)cc1 | – | inactive
